Experimental data taken from PubChem BioAssay (NCATS).
Records with an inconclusive call do not appear. Entries that show only a call come without a potency. Active and inactive are the calls of the source. Unless noted, the call rests on the fitted dose curve; in most records, active means well fitted curve in the direction sought with a large enough effect; inconclusive means small, poorly fitted or top-dose-only effect, or another doubt; inactive means no such curve, though single readings can be large; an effect the other way counts as inactive or inconclusive.

Columns and labels:
[1] = molecular target: DNA repair nuclease/redox regulator APEX1 (Homo sapiens) (UniProt P27695); test: qHTS Validation Assay for Inhibitors of the Human Apurinic/apyrimidinic Endonuclease 1 (APE1) (AID 1705;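 further: TAMRA fluorescence gain over two minutes as APE1 cuts a quenched THF abasic duplex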); details: purified APE1 endonuclease activity, fluorescence, titration; series mostly up to 57.1 µM
Sequence of DNA repair nuclease/redox regulator APEX1 (Homo sapiens) (P27695 whole entry, looked up): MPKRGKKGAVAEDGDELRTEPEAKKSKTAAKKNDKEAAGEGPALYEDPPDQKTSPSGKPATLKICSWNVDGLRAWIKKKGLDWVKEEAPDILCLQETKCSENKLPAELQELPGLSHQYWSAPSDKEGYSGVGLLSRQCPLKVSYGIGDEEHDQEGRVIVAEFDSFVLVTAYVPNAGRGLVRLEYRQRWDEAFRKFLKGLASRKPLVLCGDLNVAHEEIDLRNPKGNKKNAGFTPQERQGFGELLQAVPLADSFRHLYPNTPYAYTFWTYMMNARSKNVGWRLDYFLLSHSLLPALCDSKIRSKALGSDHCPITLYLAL
Summary of the method: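 Substrate: 50 nM final fluorophore/quencher THF-abasic duplex. Enzyme preincubated with compounds 15 min, RT. Progress derived from fluorescence difference, third minus first kinetic read.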

[2] = Counterscreen for APE1 Inhibitors: Fluorescent Dye Displacement Validation Assay (AID 1707); details: fluorescent dye displacement from DNA; series mostly up to 57.1 µM
Summary of the method: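 Assay buffer: Tris-HCl pH7.5 with 50mM NaCl, 2 mM MgCl2, 0.01% Tween-20. Dye 250 nM, duplex 50 nM final. Readout: decrease in ThO endpoint fluorescence, 480 nm excitation, 540 nm emission.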

[3] = molecular target: Endonuclease 4 (Escherichia coli (strain K12)) (UniProt P0A6C1); test: Counterscreen for APE1 Inhibitors: qHTS Validation Assay for Inhibitors of Endonuclease IV (AID 1708); details: E. coli endonuclease IV, DNA cleavage fluorescence; series mostly up to 57.1 µM
Summary of the method: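 Enzymatic AP-site incision assay using a double-stranded THF substrate labelled with TAMRA and BHQ-2; released fluorescence signals activity. Enzyme 2 nM, substrate 50 nM, 15 min compound preincubation.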

[4] = molecular target: ATP-dependent DNA helicase Q1 (Homo sapiens) (UniProt P46063); test: qHTS Validation Assay for Inhibitors of RecQ-Like Dna Helicase 1 (RECQ1) (AID 2353); details: recombinant RECQ1 helicase DNA unwinding assay; series mostly up to 25.6 µM
Sequence of ATP-dependent DNA helicase Q1 (Homo sapiens) (P46063 whole entry, looked up): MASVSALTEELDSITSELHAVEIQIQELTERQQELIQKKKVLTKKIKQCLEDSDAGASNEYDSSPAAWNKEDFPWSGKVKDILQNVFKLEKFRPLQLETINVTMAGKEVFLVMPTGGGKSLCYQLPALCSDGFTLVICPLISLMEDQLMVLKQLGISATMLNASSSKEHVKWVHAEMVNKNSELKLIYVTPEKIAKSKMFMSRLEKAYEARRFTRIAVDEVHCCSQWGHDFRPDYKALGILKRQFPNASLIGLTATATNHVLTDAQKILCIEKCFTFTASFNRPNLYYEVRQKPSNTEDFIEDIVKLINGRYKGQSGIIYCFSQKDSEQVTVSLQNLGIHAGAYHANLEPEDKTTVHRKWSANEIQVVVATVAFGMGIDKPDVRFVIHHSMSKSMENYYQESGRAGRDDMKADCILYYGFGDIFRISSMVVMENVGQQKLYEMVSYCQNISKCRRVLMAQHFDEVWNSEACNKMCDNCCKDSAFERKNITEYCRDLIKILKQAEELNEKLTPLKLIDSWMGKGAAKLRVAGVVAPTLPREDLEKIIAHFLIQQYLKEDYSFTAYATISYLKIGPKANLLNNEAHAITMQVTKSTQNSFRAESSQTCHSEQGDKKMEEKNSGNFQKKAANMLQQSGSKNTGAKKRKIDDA
Summary of the method: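 50 nM RECQ1T1 preincubated 15 min with compound in Tris pH 8.0 buffer with MgCl2, DTT, Tween-20 and 2.5 ug/ml poly(dI-dC); started with 200 nM TAMRA/BHQ-2 forked duplex and 2 mM ATP. Unwinding read as fluorescence (525/598 nm), two reads 2 h apart.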

[5] = molecular target: RecQ-like DNA helicase BLM (Homo sapiens) (UniProt P54132); test: qHTS Validation Assay for Inhibitors of Bloom's syndrome helicase (BLM) (AID 2364); details: BLM helicase DNA unwinding, fluorescence, in vitro; series mostly up to 57.1 µM
Sequence of RecQ-like DNA helicase BLM (Homo sapiens) (P54132 whole entry, looked up): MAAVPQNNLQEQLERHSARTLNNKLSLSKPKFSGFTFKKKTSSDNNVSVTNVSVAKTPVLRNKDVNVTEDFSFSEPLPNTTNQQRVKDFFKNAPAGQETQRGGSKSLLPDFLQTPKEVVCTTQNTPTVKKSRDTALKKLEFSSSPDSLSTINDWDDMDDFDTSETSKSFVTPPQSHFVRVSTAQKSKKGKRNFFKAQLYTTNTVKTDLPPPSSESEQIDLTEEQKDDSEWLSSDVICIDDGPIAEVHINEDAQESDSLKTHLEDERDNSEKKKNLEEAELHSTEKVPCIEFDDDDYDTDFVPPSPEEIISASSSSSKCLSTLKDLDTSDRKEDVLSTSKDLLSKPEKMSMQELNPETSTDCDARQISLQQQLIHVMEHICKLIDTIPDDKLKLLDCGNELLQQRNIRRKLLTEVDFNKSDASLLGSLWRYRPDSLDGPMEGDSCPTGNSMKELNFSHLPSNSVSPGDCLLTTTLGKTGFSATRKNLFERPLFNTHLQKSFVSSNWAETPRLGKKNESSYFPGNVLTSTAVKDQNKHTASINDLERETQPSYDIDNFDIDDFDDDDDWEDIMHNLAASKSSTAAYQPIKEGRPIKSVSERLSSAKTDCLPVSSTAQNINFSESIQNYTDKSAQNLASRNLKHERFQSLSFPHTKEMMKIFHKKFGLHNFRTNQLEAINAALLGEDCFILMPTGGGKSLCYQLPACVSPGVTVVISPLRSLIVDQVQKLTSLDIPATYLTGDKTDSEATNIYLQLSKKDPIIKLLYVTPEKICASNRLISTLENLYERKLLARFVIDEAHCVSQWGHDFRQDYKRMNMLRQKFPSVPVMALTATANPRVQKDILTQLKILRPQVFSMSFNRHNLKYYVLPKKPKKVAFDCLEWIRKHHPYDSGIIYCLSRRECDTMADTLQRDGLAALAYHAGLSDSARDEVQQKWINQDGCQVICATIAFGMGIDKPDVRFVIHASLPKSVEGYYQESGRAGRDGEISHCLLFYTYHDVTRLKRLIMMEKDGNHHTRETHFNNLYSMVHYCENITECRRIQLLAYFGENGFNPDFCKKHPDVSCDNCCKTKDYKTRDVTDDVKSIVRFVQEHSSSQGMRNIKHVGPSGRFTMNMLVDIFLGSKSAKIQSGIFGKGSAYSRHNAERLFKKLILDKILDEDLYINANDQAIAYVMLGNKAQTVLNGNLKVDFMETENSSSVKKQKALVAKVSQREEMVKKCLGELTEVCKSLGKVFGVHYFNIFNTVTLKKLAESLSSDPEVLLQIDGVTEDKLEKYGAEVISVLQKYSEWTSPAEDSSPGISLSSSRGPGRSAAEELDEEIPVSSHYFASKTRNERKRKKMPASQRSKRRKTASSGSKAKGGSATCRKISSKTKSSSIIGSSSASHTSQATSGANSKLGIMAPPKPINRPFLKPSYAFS
Summary of the method: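 Forked 20-bp duplex substrate (200 nM, TAMRA/BHQ-2) plus 2 mM ATP added after 15 min compound preincubation with 50 nM enzyme, pH 8.0, poly(dI-dC) 2.5 ug/ml. Strand separation followed by fluorescence (525/598 nm) over 2 h, normalized to enzyme-free and DMSO controls.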

[6] = molecular target: Alpha-galactosidase A (Homo sapiens) (UniProt P06280); test: Counterscreen for Glucocerebrosidase Inhibitors: qHTS Assay for Human alpha-Galactosidase at pH 4.5 (AID 992); details: purified enzyme, fluorogenic substrate; series mostly up to 76.9 µM
Sequence of Alpha-galactosidase A (Homo sapiens) (P06280 whole entry, looked up): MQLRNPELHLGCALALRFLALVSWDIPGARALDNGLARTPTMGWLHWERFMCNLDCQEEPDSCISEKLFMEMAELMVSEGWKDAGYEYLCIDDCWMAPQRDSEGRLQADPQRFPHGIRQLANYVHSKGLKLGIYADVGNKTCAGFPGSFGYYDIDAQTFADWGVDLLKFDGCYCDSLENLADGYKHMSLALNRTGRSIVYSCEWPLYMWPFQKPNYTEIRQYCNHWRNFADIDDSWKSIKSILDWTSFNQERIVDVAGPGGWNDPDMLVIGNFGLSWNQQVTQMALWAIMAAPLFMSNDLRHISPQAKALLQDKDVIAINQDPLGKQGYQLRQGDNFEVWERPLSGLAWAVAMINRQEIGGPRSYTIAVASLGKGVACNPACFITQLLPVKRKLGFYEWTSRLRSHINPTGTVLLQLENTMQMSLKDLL
Summary of the method: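 Concentration-response curves (0.7 nM to 77 uM final) were modeled with the Hill equation to give AC50. Reactions: 2 nM enzyme, 80 uM fluorogenic alpha-galactoside, pH 4.5 citric acid buffer, 20 min, room temperature.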

[7] = molecular target: alpha-glucosidase (Oryza sativa, rice) (UniProt Q653V4); test: Counterscreen for Glucocerebrosidase Inhibitors: qHTS Assay for Rice alpha-Glucosidase at pH 5.0 (AID 997); details: rice alpha-glucosidase enzyme activity; series mostly up to 76.9 µM
Summary of the method: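 Rice alpha-glucosidase (4 nM final) with 400 uM 4-methylumbelliferyl-alpha-D-glucopyranoside in citrate buffer pH 5.0, 20 min at room temperature, stopped at pH 10; fluorescence 365/440 nm, compounds 0.7 nM–77 uM, AC50 from Hill fits.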

[8] = Validation of Assay for Modulators of Lamin A Splicing (AID 1459; active means well fitted curve in the direction sought with a large enough effect in the signal ratio; the % refers to the signal ratio;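 further: cells exposed to compound for two days before reading; ratio rise marks activators and ratio drop marks inhibitors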); details: Lamin A splicing dual RFP/GFP fluorescence reporter; series mostly up to 9.22 µM
Summary of the method: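 Dual-reporter HeLa S3 line (lamin A-EGFP minigene, DsRed2) treated with compounds 48 hrs, 0.5% DMSO final. Endpoint: EGFP/DsRed2 total intensity ratio from laser-scanning microplate cytometry.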

[9] = qHTS for differential inhibitors of proliferation of Plasmodium falciparum line GB4 (AID 1816); details: series mostly up to 28.7 µM;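 further: parasite growth measured after 72 h incubation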
[10] = qHTS for differential inhibitors of proliferation of Plasmodium falciparum line 3D7 (AID 1876);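 further: parasite growth measured after three days of culture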; details: P. falciparum 3D7 proliferation inhibition; series mostly up to 28.7 µM
[11] = qHTS for differential inhibitors of proliferation of Plasmodium falciparum line D10 (AID 1877); details: series mostly up to 28.7 µM;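 further: parasites grown with compound for 72 h before DNA staining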
[12] = qHTS for differential inhibitors of proliferation of Plasmodium falciparum line Dd2 (AID 1882); details: series mostly up to 28.7 µM;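 further: compound exposure of 72 h on infected erythrocytes; nearly all actives have a fitted effect of over 65% in size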
Summary of the method: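 SYBR Green I DNA fluorescence read-out, ex 485/em 535 nm. Signals were normalized to 0.29 uM artemisinin and DMSO wells, then corrected using vehicle-only plates flanking each stack. Parasite growth ran 72 h in erythrocytes before lysis.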

[13] = qHTS for differential inhibitors of proliferation of Plasmodium falciparum line W2 (AID 1883); details: Plasmodium falciparum W2 proliferation inhibition;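 further: potency means the concentration at half of the fitted maximal effect; parasites grown with compound for 72 h before lysis and staining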
[14] = qHTS for differential inhibitors of proliferation of Plasmodium falciparum line HB3 (AID 1886); details: series mostly up to 28.7 µM;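 further: parasites grown with compound for 72 h before SYBR Green readout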
[15] = Cytometric Cell-Based qHTS for Inhibitors of the mTORC1 Signaling Pathway in MEF (Tsc2-/-, p53-/-) Cells (AID 2660); details: mTORC1 pathway cytometry; series mostly up to 38.3 µM;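 further: Tsc2 and p53 null MEFs carrying empty vector with compound for 24 h; percent of cells above a phospho-rpS6 to PI ratio cutoff in each well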
Summary of the method: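 Cells are plated, treated with compound for 24 hrs at 37 degree Celsius, then fixed, blocked and immunostained for phospho-rpS6 Ser235/236. Propidium iodide counterstain follows. Per-well % positive cells is derived from the PI-normalized phospho-S6 signal.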

[16] = High Content Imaging Cell-Based qHTS for Inhibitors of the mTORC1 Signaling Pathway in MEF (Tsc2-/-, p53-/-) Cells (AID 2666); details: at 38.3 µM (top of the series);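 further: percent of cells scored positive for phospho-rpS6 Ser235/236 immunostaining by imaging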
Summary of the method: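 Cells were plated, dosed with compound after 24 hrs, and incubated another 24 hrs at 37 degree Celsius. Fixed cells were immunostained for phospho-rpS6 Ser235/236 and counterstained, and the normalized signal was scored as % active cells against rapamycin and DMSO controls.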

[17] = High Content Imaging Cell-Based qHTS for Inhibitors of the mTORC1 Signaling Pathway in MEF Cells (AID 2667); details: series mostly up to 38.3 µM;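 further: Tsc2-/- p53-/- MEFs stably re-expressing wild-type Tsc2 exposed 24 h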
Summary of the method: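 Immunofluorescence for rpS6 phosphorylation in MEFs of Tsc2-/-, p53-/- background rescued with WT Tsc2. Compound exposure lasted 24 hrs. Inhibition was scored against rapamycin-treated control wells.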

[18] = Validation screen for small molecules that induce DNA re-replication in MCF 10A normal breast cells (AID 463097); details: MCF 10A cells, DNA re-replication phenotype imaging; series mostly up to 46.1 µM; further: nearly all actives have a fitted effect of over 60% in size
Summary of the method: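 Following 48 hr compound incubation (37 C, 5% CO2), MCF 10A cells receive Hoechst for 40 min at 37 C. Nuclei are then scanned (excitation 405 nm, emission 500-530 nm) for total fluorescence intensity.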

[19] = molecular target: Ubiquitin carboxyl-terminal hydrolase 2 (Homo sapiens) (UniProt O75604); test: qHTS Validation Assay for Inhibitors of Ubiquitin-specific Protease USP2a Using CHOP2 as the Reporter (AID 463106); details: USP2a cleavage of CHOP2 reporter, enzymatic; series mostly up to 38.3 µM
Sequence of Ubiquitin carboxyl-terminal hydrolase 2 (Homo sapiens) (O75604 whole entry, looked up): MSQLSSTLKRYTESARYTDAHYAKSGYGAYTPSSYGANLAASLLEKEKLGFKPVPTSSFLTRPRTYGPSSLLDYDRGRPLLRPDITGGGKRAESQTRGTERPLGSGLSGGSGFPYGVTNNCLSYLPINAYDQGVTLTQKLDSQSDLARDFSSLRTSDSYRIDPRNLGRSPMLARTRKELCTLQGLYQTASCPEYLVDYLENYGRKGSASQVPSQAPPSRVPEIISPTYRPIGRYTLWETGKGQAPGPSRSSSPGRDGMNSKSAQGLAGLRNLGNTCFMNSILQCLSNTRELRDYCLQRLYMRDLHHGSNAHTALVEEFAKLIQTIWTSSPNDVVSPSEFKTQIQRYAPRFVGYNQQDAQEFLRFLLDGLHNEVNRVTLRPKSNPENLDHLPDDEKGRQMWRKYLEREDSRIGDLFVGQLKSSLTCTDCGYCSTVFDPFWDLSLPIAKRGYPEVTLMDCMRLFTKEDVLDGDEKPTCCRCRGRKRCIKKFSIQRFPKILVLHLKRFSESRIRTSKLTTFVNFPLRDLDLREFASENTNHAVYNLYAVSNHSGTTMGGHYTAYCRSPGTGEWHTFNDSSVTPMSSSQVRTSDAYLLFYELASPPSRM
Summary of the method: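 10nM USP2 core + cpd, 30min RT; add 25nM Ub-CHOP2/25nM substrate; 60min RT; FI 485/531nm. Buffer Tris pH 8.0, CaCl2, BME, CHAPS. Norm. to NEM = 100% inhibition; time-zero read flags fluorescent artifacts.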

[20] = molecular target: DNA polymerase III PolC-type (Bacillus subtilis (strain 168)) (UniProt P13267); test: qHTS Validation Assay for the Inhibitors of DNA Replication in Gram-Positive Bacteria (AID 485295); details: Gram-positive bacterial DNA replication assay; series mostly up to 57.1 µM;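 further: reconstituted holoenzyme with PolC plus beta clamp SSB and primase; PicoGreen fluorescence of double-stranded DNA made on primed circular M13 template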
Sequence of DNA polymerase III PolC-type (Bacillus subtilis (strain 168)) (P13267 whole entry, looked up): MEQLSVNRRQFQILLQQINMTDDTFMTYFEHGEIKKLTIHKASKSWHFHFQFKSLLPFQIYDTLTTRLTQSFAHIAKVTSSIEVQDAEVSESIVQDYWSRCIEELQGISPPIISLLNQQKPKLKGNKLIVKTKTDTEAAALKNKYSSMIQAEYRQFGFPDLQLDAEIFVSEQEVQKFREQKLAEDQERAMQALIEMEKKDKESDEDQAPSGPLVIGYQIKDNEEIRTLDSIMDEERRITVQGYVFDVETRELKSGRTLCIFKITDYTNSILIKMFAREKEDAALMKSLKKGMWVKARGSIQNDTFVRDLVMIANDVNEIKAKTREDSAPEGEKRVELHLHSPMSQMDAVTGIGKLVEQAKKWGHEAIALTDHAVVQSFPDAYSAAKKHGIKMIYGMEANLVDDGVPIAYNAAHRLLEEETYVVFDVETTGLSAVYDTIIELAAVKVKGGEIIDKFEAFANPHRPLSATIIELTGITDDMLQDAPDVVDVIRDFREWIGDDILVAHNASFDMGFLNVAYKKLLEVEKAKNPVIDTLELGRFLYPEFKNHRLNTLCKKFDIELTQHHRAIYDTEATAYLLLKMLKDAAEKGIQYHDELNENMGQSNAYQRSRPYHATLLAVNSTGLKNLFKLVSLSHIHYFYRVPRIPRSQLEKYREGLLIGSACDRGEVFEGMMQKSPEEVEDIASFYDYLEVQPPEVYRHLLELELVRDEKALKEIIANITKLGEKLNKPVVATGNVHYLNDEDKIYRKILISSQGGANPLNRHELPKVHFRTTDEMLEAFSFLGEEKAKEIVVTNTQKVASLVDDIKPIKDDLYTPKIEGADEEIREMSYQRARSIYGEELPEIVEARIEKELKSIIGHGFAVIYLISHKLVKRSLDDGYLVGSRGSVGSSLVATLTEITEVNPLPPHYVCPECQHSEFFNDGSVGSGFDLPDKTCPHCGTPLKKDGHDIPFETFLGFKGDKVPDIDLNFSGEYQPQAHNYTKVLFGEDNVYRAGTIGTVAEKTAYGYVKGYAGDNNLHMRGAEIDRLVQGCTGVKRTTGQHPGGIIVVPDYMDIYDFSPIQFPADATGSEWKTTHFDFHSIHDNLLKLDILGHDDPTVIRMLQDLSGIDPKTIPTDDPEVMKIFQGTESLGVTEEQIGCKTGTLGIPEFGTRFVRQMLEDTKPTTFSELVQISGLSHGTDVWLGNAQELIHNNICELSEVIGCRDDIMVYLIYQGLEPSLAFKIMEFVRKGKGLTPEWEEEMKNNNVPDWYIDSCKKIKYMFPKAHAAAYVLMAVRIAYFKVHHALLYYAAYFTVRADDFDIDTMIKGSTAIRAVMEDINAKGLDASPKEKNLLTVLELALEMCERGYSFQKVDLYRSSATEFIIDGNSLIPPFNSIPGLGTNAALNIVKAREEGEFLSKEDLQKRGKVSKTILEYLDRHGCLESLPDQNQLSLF
Summary of the method: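 Inhibition of DNA synthesis by the reconstituted PolC holoenzyme, monitored through PicoGreen staining of dsDNA formed from ssM13Gori, dNTPs and NTPs, with compound preincubation and room-temperature reaction.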

SMILES | outcome [1] | outcome [2] | outcome [3] | outcome [4] | outcome [5] | outcome [6] | outcome [7] | outcome [8] | outcome [9] | outcome [10] | outcome [11] | outcome [12] | Potency [13] | outcome [14] | outcome [15] | outcome [16] | outcome [17] | outcome [18] | outcome [19] | outcome [20]
CC[C@H](CO)Nc1nc(NCc2ccccc2)c2ncn(C(C)C)c2n1 | inactive | inactive | inactive | inactive | inactive | – | – | – | – | – | – | – | – | – | – | – | – | – | – | –
O=c1c2ccccc2nc2n1CCc1c-2[nH]c2ccccc12 | inactive | inactive | inactive | inactive | – | inactive | inactive | inactive | inactive | inactive | inactive | inactive | 12.6 µM (active) | inactive | inactive | inactive | inactive | inactive | inactive | inactive
